Bioassay records (PubChem)
HP1b binding inh: blocks HP1-beta chromodomain binding to methylated histone tails. P83916. AlphaScreen HP1-beta / biotin-H3K9me3 peptide binding. Potency, µM (top dose mostly 114 µM), hits mostly inhibitors. actives 0.56% (n = 390,000); further: nearly all actives have a fitted effect of over 70% in size
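AlphaScreen: HP1-beta (50 nM) preformed 30 min with biotin-H3(1-18)K9me3 peptide (50 nM) in PBS pH 7.4, 0.01% Tween-20. Compound added for 30 min at RT, then streptavidin donor/nickel chelate acceptor beads (10 ug/mL) for 30 min.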
Sfp inh: Sfp phosphopantetheinyl transferase inhibition; Q9F4F7; Biochemical Sfp PPTase activity, qHTS; Potency, µM, actives largely listed as inhibitors; actives 3.5% (n = 310,000);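 further: the enzyme is Sfp with the accession as filed and its product quenches rhodamine fluorescence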
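Fluorescence-quenching assay: 15 nM Sfp-PPTase preincubated 15 min at room temperature with compound, then 5 uM rhodamine-CoA and 12.5 uM BHQ-2-labelled YbbR peptide added. Fluorescence (ex 525/em 598 nm) read at start and after 30 min; difference gives rate.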
JMJD2A Tudor inh: inhibitors of human JMJD2A Tudor domain | O75164 | AlphaScreen JMJD2A-Tudor / H3K4me3 peptide binding | Potency, µM (series often up to 114 µM), most hits filed as inhibitors | actives 4.4% (n = 390,000) | AID 504339; further: nearly all actives have a fitted effect of over 50% in size
PLK1 PBD inh: PLK1 (human) polo-box domain binding inhibition. Potency, µM, usual class: inhibitors. actives 2.8% (n = 360,000). Plk1 PBD binding of FITC phosphopeptide, fluorescence polarization. AID 720504. P53350; further: series mostly up to about 57 µM; nearly all actives have a fitted effect of over 65% in size
Target sequence (P53350 whole entry, looked up, the tested form may be a part): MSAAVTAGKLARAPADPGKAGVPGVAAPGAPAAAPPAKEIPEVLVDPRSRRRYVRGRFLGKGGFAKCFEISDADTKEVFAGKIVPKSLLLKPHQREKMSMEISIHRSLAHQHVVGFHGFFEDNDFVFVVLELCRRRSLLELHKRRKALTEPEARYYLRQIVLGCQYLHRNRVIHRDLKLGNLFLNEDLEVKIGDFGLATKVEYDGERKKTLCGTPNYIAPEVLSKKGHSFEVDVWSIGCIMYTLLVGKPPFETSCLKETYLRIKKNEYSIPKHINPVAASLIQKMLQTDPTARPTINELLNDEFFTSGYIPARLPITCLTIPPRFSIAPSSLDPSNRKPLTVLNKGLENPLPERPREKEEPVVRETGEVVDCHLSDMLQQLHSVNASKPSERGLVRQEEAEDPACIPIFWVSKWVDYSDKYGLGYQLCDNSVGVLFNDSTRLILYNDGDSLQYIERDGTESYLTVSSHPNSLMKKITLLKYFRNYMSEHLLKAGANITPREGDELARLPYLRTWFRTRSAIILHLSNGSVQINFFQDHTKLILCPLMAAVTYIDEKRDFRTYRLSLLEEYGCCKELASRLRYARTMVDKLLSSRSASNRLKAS
G9a block: G9a (human) methyltransferase inhibition; Q96KQ7; G9a H3K9 monomethylation, AlphaScreen, 2 h; Potency, µM (doses to about 102 µM), usual class: inhibitors; actives 8.8% (n = 350,000); AID 504332; further: nearly all actives have a fitted effect of over 75% in size
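G9a (20 nM) preincubated 15 min RT with compounds, then 500 nM biotinylated H3K9 peptide and 20 uM SAM added; 2 h RT reaction. Monomethyl-H3K9 product detected by AlphaScreen with anti-H3K9me1 antibody, streptavidin donor and anti-rabbit IgG acceptor beads.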
BAZ2B inh: BAZ2B (human) inhibition; AlphaScreen BAZ2B-H3K14Ac peptide displacement; actives 4.4% (n = 360,000); Q9UIF8; Potency, µM (series often up to 114 µM), actives largely listed as inhibitors; further: nearly all actives have a fitted effect of over 60% in size
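AlphaScreen displacement of biotin-H3(5-23)K14Ac peptide (50 nM final) from BAZ2B (50 nM final) in PBS pH 7.4, 0.01% Tween-20; complex preformed 30 min RT, then compounds (top 110 uM) 30 min RT, beads 20 min dark.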
Of the large screens only hits and unclear results are named; the others gave an inactive call; ! = not active in a repeat. Rows were chosen to be rich in hits. Some 12% of all compounds tested hit in one or more screens of this group. The call rests on the fitted dose curve; in most records, active means well fitted curve in the direction sought with a large enough effect; inconclusive means small, poorly fitted or top-dose-only effect, or another doubt; inactive means no such curve, though single readings can be large; an effect the other way counts as inactive or inconclusive.

C/C(=N\Nc1nc(C(C)(C)C)cs1)c1ccc(O)cc1	Sfp inh 50µM, JMJD2A Tudor inh inconclusive, PLK1 PBD inh inconclusive, G9a block 32µM, BAZ2B inh inconclusive
Cc1nc(NC(=O)c2ccccc2)sc1-c1csc(N)n1	JMJD2A Tudor inh inconclusive, G9a block 8.9µM, BAZ2B inh inconclusive
CC(=O)Nc1ccc(C2=NN(C)C(=NCc3ccccc3)SC2)cc1	JMJD2A Tudor inh 44.7µM, PLK1 PBD inh 29.9µM, G9a block inconclusive (no result: BAZ2B inh)
O=C(NCc1cccc(Cl)c1)C1CCCN(c2nn3cc(-c4ccc(F)cc4)nc3s2)C1 (stereo not drawn)	HP1b binding inh inconclusive, G9a block inconclusive (no result: Sfp inh, PLK1 PBD inh)
COC(=O)CCSCc1cn2cc(Cl)ccc2n1	G9a block 40µM
CCN(CC)S(=O)(=O)c1ccc(NC2c3ncccc3C(=O)N2Cc2ccccc2)cc1 (stereo not drawn)	JMJD2A Tudor inh 28µM, BAZ2B inh inconclusive (no result: G9a block)
C/C=C(\C)C(=O)N[C@@H](C)CN1C2=NC[C@H](C(C)C)N2C[C@H]1Cc1ccc(OC)cc1	Sfp inh 39.8µM, G9a block inconclusive, BAZ2B inh inconclusive
COc1ccccc1C(=O)NCCSCc1c(F)cccc1Cl	G9a block 71µM
O=C(NC(=S)Nc1cccc(Cl)c1N1CCCCC1)c1cccs1	HP1b binding inh inconclusive, JMJD2A Tudor inh 56µM
COc1ccc(NC2c3ccccc3C(=O)N2Cc2ccc3c(c2)OCO3)cc1 (stereo not drawn)	HP1b binding inh inconclusive, JMJD2A Tudor inh 40µM, G9a block 45µM, BAZ2B inh 50µM
COc1ccc(Br)cc1CNC(=O)c1cnc2sc(N3CCCC3)nn2c1=O	none (no result: Sfp inh, PLK1 PBD inh)
Cc1ccc(Sc2ncccc2C(=O)NCc2cc([N+](=O)[O-])ccc2O)c(C)c1	BAZ2B inh 35µM (no result: G9a block)
COC1C(C)=C(C)C(=O)N1Cc1ccc(F)cc1 (stereo not drawn)	G9a block inconclusive
COc1cccc(=O)c2c(C)n(CC(=O)c3ccccc3)c(C)c12	Sfp inh 45µM, G9a block inconclusive, BAZ2B inh inconclusive
CCOC(=O)N1CCC(NCCNC(=O)c2cccc(F)c2)CC1	none (no result: Sfp inh)
FC(F)(F)C1=Nc2cccc3cccc(c23)N1	JMJD2A Tudor inh inconclusive, PLK1 PBD inh 7.5µM, BAZ2B inh inconclusive (no result: Sfp inh)
CC(C)(C)OC(=O)N1CCC(c2c(C(=O)NC3CCCCC3)cnn2-c2cccc(F)c2)CC1	none (no result: Sfp inh, PLK1 PBD inh)
O=C(O)c1cnn(-c2nc(-c3cccc([N+](=O)[O-])c3)cs2)c1C(F)(F)F	none
O=C(Cn1c(=O)n(Cc2ccc(C(=O)NCc3ccc4c(c3)OCO4)cc2)c(=O)c2ccccc21)Nc1cccc(Cl)c1	none (no result: Sfp inh, PLK1 PBD inh)
O=C(NNc1ccccc1[N+](=O)[O-])Nc1ccc(F)cc1	G9a block 3.55µM
CCc1ccc(S(=O)(=O)c2nnn3c2nc(Nc2ccc(NC(C)=O)cc2)c2sccc23)cc1	none (no result: Sfp inh, PLK1 PBD inh)
CCOc1ccc(-c2nc(S(=O)(=O)c3ccccc3)c(N3CCOCC3)o2)cc1	Sfp inh inconclusive, G9a block 50µM
O=C(NCCC(=O)N1CCC2(CC1)NCCc1[nH]cnc12)c1ccc(Br)cc1	none
CN(C)CCN1C(=O)C(O)=C(C(=O)c2cc3ccccc3o2)C1c1ccc(N(C)C)cc1 (stereo not drawn)	JMJD2A Tudor inh inconclusive, G9a block 50µM, BAZ2B inh inconclusive
Clc1ccc(OCCOCCN2CCc3ccccc3C2)c(Cl)c1	none
O=C(Cc1ccc(Br)cc1)NCc1ccccc1	none (no result: G9a block)
COc1ccc(N2CCN(c3cnc4ccccc4n3)CC2)cc1	G9a block inconclusive
CS(=O)(=O)N1CCc2cc(-c3csc(NCC4CCCO4)n3)ccc21 (stereo not drawn)	Sfp inh 50.1µM, PLK1 PBD inh inconclusive, G9a block 5.62µM
COC(=O)c1ccccc1NC(=S)NC(NC(=O)c1ccccc1[N+](=O)[O-])C(Cl)(Cl)Cl (stereo not drawn)	PLK1 PBD inh 26.7µM, G9a block 3.55µM
N#CCC(=O)Nc1ccc(C(=O)NNC(=O)CCN2CCN(c3ccccc3)CC2)cc1	BAZ2B inh inconclusive (no result: Sfp inh)
Cn1cc(S(=O)(=O)N2CCCCC2)cc1C(=O)NCc1ccc(Cl)cc1	none (no result: Sfp inh, PLK1 PBD inh)
CCOc1ccccc1N1CCN(C(=O)CSc2ccc3c(c2)OCCO3)CC1	none (no result: Sfp inh)
C=CCn1c(-c2ccc(OC)c(OC)c2)cs/c1=N\c1ccccn1	HP1b binding inh inconclusive, Sfp inh 17.8µM, PLK1 PBD inh inconclusive, G9a block 3.55µM, BAZ2B inh inconclusive
CCOCc1cc(CN2CCN(c3cccc(Cl)c3)CC2)c(O)c2ncccc12	JMJD2A Tudor inh 40µM, BAZ2B inh 13µM (no result: Sfp inh, PLK1 PBD inh)
COc1cc(C#N)ccc1OC(=O)Cc1cc(OC)c(OC)c(OC)c1	G9a block inconclusive
Cn1nnnc1SCCCNCc1ccccc1OCc1ccccc1Cl	none (no result: Sfp inh, PLK1 PBD inh)
CCC(=O)NN1CCc2cc3ccc(C)cc3nc21	none
c1ccc(CN2CCN(CCOCCOc3ccc4c(c3)CCC4)CC2)cc1	HP1b binding inh inconclusive, JMJD2A Tudor inh 0.794µM, BAZ2B inh inconclusive (no result: G9a block)
CCn1c2cc(C)sc2c2cnn(Cc3ccccc3F)c(=O)c21	none (no result: HP1b binding inh, Sfp inh, PLK1 PBD inh, G9a block, BAZ2B inh)
O=[N+]([O-])c1cccc(-c2ccc(/C=N/n3c(-c4ccccc4)n[nH]c3=S)o2)c1	G9a block inconclusive
CCN(CC)S(=O)(=O)c1ccc(OC)c(NC(=O)c2cc3c(=O)n4ccccc4nc3s2)c1	G9a block 39.8µM
O=[N+]([O-])C(=C1Nc2ccccc2N1)/C(Cl)=C(/Cl)Br	HP1b binding inh inconclusive, JMJD2A Tudor inh 18µM, PLK1 PBD inh 30µM, G9a block 7.9µM, BAZ2B inh inconclusive
Cc1cc(C(=O)NNC(=O)c2ccc(Cl)cc2Cl)c(C)o1	none (no result: Sfp inh)
